Measured values as given in PMC7862700, “An all-to-all approach to the identification of sequence-specific readers for epigenetic DNA modifications on cytosine”.

What was measured:
Assay in all cases: DAPPL (digital affinity profiling via proximity ligation, sequencing); 10 mM Tris-HCl pH 7.5, 50 mM NaCl, 1 mM DTT, 4% glycerol, room temperature, 30 min; GST-TFs on glutathione beads, 16-mer random dsDNA library, 0.1% formaldehyde crosslink after washing; high values mean tight binding
FLI1 = target: T1, FLI1 (Homo sapiens, UniProt Q01543 1-452); details: protein: recombinant; tags: N-terminal GST; dsDNA, one strand shown
T1 sequence: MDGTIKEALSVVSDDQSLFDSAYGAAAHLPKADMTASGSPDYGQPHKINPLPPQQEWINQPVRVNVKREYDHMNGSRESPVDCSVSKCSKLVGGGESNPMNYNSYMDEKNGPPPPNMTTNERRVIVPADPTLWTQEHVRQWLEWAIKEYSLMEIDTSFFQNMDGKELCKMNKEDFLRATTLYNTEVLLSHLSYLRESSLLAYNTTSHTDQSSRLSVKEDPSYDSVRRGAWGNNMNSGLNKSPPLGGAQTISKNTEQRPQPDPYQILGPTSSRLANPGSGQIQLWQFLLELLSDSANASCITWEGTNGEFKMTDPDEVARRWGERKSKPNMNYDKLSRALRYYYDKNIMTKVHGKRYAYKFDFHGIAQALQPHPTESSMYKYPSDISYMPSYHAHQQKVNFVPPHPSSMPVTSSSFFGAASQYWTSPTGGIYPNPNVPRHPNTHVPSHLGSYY
Summary of the method: (§1)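 Yeast served to express human transcription factors as GST fusions, which were then captured on glutathione beads and labelled with DNA barcodes. Pooled with a tag-only sample, they were incubated with 200 nmole of a 16-mer random double-stranded DNA library for 30 min at room temperature in Tris/NaCl/DTT/glycerol buffer, washed, crosslinked with 0.1% formaldehyde, ligated by proximity, amplified by PCR and sequenced. Dividing each hexamer's read frequency for a factor by its frequency for the tag-only sample gives the binding signal.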

ELF1 = ELF1 (Homo sapiens, UniProt P32519 1-619); details: protein: recombinant; tags: N-terminal GST; dsDNA, one strand shown
Sequence of ELF1 (P32519 whole entry): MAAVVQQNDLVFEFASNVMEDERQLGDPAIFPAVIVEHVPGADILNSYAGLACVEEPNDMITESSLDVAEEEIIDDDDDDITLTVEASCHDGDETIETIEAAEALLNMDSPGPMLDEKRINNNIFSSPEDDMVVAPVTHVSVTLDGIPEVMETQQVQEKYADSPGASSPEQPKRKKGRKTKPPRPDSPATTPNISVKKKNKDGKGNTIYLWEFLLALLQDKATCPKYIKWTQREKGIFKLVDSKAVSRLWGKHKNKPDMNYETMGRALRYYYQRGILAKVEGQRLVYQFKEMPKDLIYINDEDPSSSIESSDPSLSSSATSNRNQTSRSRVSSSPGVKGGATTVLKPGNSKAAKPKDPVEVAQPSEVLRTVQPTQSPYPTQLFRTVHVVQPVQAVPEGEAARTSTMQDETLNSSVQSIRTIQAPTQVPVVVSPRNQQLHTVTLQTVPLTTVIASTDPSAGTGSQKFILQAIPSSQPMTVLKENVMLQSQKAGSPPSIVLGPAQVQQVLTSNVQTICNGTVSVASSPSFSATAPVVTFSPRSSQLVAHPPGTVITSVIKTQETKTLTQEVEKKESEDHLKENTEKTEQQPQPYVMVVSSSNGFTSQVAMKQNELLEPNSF
Summary of the method: as §1

EHF = target: T2, EHF (Homo sapiens, UniProt Q9NZC4 1-300); details: protein: recombinant; tags: N-terminal GST; dsDNA, one strand shown
T2 sequence: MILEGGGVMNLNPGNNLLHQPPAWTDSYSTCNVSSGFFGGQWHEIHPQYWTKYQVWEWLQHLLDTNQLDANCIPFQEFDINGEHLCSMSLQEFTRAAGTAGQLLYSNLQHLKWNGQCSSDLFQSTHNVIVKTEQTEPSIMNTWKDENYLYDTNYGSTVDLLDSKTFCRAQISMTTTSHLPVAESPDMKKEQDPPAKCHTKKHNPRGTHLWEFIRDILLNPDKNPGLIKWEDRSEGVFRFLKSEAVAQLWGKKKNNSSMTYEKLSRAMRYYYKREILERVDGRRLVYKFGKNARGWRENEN
Summary of the method: as §1

SPI1 = SPI1 (Homo sapiens, UniProt P17947 1-270); details: protein: recombinant; tags: N-terminal GST; dsDNA, one strand shown
Summary of the method: as §1

SPIB = SPIB (Homo sapiens, UniProt Q01892 1-262); details: protein: recombinant; tags: N-terminal GST; dsDNA, one strand shown
Sequence of SPIB (Q01892 whole entry): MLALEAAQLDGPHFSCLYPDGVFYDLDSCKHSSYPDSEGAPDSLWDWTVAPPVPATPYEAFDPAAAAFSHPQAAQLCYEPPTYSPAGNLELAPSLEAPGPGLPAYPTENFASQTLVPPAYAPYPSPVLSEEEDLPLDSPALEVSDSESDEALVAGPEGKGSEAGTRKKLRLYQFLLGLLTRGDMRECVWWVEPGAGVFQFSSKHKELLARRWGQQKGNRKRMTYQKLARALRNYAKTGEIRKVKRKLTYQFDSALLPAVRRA
Summary of the method: as §1

ELK3 = target: T3, ELK3 (Homo sapiens, UniProt P41970 1-407); details: protein: recombinant; tags: N-terminal GST; dsDNA, one strand shown
T3 sequence: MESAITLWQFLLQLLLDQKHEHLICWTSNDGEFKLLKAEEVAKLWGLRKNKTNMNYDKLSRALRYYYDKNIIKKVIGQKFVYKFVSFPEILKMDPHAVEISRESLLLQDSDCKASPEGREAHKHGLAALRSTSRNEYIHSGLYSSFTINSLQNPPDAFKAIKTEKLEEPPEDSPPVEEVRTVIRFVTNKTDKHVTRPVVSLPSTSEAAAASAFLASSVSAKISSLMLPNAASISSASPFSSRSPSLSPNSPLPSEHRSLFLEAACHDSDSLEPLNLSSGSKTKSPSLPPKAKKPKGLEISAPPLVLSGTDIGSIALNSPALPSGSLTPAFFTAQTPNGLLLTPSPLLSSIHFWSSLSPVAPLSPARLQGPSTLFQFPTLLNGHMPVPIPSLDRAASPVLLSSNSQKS
Summary of the method: as §1

FEV = target: T4, FEV (Homo sapiens, UniProt Q99581 1-238); details: protein: recombinant; tags: N-terminal GST; dsDNA, one strand shown
T4 sequence: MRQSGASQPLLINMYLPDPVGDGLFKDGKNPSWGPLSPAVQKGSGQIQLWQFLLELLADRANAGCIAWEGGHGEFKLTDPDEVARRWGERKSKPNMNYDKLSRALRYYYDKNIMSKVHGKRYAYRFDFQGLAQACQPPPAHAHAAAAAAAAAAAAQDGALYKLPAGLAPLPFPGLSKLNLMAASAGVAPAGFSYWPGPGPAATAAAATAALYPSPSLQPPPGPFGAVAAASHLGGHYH
Summary of the method: as §1

ETV5 = ETV5 (Homo sapiens, UniProt P41161 1-510); details: protein: recombinant; tags: N-terminal GST; dsDNA, one strand shown
Sequence of ETV5 (P41161 whole entry): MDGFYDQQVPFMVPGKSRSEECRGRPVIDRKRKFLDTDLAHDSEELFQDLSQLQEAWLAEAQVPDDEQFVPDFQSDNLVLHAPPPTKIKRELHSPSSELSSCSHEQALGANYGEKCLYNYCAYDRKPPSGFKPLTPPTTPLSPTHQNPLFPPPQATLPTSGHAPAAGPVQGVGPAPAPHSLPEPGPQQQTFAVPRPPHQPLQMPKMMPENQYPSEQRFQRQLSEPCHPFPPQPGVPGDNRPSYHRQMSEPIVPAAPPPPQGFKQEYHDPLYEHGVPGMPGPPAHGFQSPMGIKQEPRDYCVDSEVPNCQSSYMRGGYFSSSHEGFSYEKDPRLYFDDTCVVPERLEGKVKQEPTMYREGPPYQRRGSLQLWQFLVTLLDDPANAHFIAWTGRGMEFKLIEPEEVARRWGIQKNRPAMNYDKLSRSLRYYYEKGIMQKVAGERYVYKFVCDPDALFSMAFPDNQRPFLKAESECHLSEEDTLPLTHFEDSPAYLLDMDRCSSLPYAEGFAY
Summary of the method: as §1

HSF1 = HSF1 (Homo sapiens, UniProt Q00613 1-529); details: protein: recombinant; tags: N-terminal GST; chain copies: 3; dsDNA, one strand shown
Sequence of HSF1 (Q00613 whole entry): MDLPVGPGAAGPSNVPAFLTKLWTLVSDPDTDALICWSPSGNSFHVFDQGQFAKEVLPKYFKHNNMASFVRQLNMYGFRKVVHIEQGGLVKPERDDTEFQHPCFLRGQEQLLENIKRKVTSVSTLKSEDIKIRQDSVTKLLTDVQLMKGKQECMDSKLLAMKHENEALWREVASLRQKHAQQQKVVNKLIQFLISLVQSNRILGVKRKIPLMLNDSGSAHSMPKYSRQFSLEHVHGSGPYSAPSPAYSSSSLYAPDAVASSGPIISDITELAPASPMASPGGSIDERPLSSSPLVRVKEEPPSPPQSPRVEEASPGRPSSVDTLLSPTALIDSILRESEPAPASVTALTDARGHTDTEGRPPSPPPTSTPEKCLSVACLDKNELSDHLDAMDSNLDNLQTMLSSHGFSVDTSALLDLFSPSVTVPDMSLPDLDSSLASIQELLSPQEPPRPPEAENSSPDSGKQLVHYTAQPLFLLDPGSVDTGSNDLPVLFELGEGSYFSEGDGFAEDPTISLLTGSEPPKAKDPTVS
Summary of the method: as §1

SPIC = target: T5, SPIC (Homo sapiens, UniProt Q8N5J4 1-248); details: protein: recombinant; tags: N-terminal GST; dsDNA, one strand shown
T5 sequence: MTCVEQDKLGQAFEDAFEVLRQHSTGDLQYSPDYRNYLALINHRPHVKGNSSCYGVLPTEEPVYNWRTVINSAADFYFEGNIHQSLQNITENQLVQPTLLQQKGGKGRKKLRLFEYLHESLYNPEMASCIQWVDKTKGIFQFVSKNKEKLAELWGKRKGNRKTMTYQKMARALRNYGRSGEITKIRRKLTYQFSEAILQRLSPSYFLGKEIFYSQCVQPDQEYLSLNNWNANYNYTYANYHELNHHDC
Summary of the method: as §1

ELF4 = ELF4 (Homo sapiens, UniProt Q99607 1-663); details: protein: recombinant; tags: N-terminal GST; dsDNA, one strand shown
Sequence of ELF4 (Q99607 whole entry): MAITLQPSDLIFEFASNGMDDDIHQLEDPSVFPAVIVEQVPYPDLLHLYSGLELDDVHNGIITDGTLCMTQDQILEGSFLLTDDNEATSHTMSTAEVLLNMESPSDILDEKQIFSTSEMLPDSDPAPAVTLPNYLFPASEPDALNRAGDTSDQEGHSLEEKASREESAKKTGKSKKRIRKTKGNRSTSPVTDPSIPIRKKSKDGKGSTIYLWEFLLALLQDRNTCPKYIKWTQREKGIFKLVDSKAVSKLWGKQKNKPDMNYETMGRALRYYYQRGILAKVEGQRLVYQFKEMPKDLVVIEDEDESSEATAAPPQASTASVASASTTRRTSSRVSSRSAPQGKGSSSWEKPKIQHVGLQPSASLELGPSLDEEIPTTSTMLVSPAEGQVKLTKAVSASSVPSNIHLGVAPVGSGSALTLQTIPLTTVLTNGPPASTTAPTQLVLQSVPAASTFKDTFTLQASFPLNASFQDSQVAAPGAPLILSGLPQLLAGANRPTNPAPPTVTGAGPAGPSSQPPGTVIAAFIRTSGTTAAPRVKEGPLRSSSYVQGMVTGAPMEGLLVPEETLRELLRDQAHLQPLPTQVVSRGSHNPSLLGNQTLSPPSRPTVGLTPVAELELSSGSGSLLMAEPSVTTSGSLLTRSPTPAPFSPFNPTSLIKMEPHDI
Summary of the method: as §1

ELK4 = target: T6, ELK4 (Homo sapiens, UniProt P28324-2 1-405); details: protein: recombinant; tags: N-terminal GST; dsDNA, one strand shown
T6 sequence: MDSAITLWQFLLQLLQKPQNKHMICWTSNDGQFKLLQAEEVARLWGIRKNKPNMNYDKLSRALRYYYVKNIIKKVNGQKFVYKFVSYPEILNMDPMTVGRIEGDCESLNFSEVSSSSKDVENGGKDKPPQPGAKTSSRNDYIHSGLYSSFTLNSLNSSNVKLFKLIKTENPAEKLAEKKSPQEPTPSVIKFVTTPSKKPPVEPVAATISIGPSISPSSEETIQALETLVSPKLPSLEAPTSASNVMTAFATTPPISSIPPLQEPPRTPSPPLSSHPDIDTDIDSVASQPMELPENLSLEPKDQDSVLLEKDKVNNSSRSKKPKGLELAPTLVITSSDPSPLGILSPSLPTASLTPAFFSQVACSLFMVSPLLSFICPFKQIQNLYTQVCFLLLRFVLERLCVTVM
Summary of the method: as §1

ETV2 = target: T7, ETV2 (Homo sapiens, UniProt O00321 1-342); details: protein: recombinant; tags: N-terminal GST; dsDNA, one strand shown
T7 sequence: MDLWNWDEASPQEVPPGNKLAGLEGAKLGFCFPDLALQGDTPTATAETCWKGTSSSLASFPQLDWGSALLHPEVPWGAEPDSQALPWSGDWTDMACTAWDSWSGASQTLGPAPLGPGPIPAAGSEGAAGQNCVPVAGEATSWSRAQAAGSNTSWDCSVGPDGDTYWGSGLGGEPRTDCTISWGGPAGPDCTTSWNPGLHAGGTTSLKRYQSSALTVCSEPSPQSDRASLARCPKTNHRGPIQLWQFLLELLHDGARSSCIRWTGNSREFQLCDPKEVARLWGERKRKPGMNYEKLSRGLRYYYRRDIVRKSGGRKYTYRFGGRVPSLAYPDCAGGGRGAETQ
Summary of the method: as §1

ELF3 = target: T8, ELF3 (Homo sapiens, UniProt P78545 1-371); details: protein: recombinant; tags: N-terminal GST; dsDNA, one strand shown
T8 sequence: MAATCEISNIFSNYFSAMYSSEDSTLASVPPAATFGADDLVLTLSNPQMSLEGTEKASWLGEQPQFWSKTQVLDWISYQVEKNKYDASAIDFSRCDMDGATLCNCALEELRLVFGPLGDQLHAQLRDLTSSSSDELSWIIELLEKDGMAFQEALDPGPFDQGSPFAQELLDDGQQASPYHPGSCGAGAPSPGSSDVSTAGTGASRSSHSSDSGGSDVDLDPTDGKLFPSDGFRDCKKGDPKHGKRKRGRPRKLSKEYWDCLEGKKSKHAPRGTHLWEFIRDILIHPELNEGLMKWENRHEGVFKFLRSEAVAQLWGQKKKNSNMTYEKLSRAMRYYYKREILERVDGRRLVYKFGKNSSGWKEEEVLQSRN
Summary of the method: as §1

CRX = CRX (Homo sapiens, UniProt O43186 1-299); details: protein: recombinant; tags: N-terminal GST; dsDNA, one strand shown
Sequence of CRX (O43186 whole entry): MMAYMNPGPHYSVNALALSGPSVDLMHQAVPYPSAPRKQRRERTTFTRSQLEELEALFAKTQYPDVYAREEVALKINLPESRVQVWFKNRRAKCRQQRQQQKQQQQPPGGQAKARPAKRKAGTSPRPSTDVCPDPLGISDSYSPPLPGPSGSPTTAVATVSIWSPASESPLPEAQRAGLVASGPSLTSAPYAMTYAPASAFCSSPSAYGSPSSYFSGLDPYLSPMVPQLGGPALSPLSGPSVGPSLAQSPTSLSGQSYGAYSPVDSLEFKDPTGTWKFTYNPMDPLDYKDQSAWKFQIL
Summary of the method: as §1

ETV1 = ETV1 (Homo sapiens, UniProt P50549 1-477); details: protein: recombinant; tags: N-terminal GST; dsDNA, one strand shown
Sequence of ETV1 (P50549 whole entry): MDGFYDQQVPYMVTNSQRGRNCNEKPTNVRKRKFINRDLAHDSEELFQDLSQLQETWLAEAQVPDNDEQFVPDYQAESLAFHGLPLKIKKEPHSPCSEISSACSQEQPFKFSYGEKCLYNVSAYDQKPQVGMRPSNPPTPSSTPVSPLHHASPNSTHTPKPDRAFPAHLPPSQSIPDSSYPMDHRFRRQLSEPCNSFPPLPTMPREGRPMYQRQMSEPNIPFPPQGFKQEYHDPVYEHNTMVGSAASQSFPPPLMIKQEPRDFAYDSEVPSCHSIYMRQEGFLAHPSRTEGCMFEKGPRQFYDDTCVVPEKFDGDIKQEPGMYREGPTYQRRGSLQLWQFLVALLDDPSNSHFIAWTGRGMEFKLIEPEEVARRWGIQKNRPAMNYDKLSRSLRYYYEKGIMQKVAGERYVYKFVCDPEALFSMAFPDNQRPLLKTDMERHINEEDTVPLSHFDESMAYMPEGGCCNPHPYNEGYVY
Summary of the method: as §1

**Q.** Which results are given for CATCGA?
**A.** binding signal (FLI1): 1.12 fold enrichment (6-mer frequency, TF over GST control); binding signal (ELF1): 1.12 fold enrichment (6-mer frequency, TF over GST control); binding signal (EHF): 1.16 fold enrichment (6-mer frequency, TF over GST control); binding signal (SPI1): 1.09 fold enrichment (6-mer frequency, TF over GST control); binding signal (SPIB): 1.03 fold enrichment (6-mer frequency, TF over GST control); binding signal (ELK3): 1.03 fold enrichment (6-mer frequency, TF over GST control); binding signal (FEV): 1.05 fold enrichment (6-mer frequency, TF over GST control); binding signal (ETV5): 1.17 fold enrichment (6-mer frequency, TF over GST control); binding signal (HSF1): 1.42 fold enrichment (6-mer frequency, TF over GST control); binding signal (SPIC): 1.06 fold enrichment (6-mer frequency, TF over GST control); binding signal (ELF4): 1.12 fold enrichment (6-mer frequency, TF over GST control); binding signal (ELK4): 1.06 fold enrichment (6-mer frequency, TF over GST control); binding signal (ETV2): 1.16 fold enrichment (6-mer frequency, TF over GST control); binding signal (ELF3): 1.04 fold enrichment (6-mer frequency, TF over GST control); binding signal (CRX): 1.05 fold enrichment (6-mer frequency, TF over GST control); binding signal (ETV1): 1.05 fold enrichment (6-mer frequency, TF over GST control)
